Screens: PubChem BioAssay, National Center for Advancing Translational Sciences (NCATS)
D3 ag: agonists of human D3 dopamine receptor; P35462; max activation, %; 410,000 compounds, 0.58% hits; AID 652048; D3R DiscoveRx beta-arrestin cells, luminescence, 90 min; in the data active = max activation above about 30%; also: 0% is about no effect
Target sequence (P35462 whole entry, looked up): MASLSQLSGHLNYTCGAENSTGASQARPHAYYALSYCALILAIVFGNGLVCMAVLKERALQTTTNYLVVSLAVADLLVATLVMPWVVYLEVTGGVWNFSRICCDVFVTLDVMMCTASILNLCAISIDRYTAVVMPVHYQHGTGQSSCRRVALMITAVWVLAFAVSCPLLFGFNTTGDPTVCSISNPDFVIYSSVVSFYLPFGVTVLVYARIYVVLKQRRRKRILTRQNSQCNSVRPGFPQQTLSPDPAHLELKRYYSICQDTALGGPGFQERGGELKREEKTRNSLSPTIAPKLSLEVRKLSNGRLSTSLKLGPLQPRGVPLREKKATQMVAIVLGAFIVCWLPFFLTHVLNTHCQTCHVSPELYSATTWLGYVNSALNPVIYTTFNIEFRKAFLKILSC
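Cells at 1500/well, incubated overnight, then treated with pinned compounds (dopamine as control) for 90 min at 37 degrees C. DiscoveRx reagent added for 30 - 60 minutes at room temperature; luminescence read.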
DRD3 antagonist: antagonists of human D3 dopamine receptor. P35462. max response, negative = inhibition, %. D3R cells, DiscoveRx beta-arrestin luminescence, antagonist mode; stronger effect = lower value. 360,000 compounds, 2.5% hits; in the data active = max response below about -50%; inconclusive = no clear call, values can overlap the other calls; also: % is scaled to controls: 0 for no effect and ±100 for the full control effect
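Cells expressing the human receptor were seeded at 1500 cells/well, incubated overnight at 37 degrees C in 5% CO2, then exposed to library compounds with dopamine controls for 90 minutes at 37 degrees C before luminescent detection.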
ATXN viability: viability counter-screen for ATXN expression inhibitors | S2 cells (HEK-293 line with an ATXN2-luciferase reporter) viability, CellTiter-Fluor protease fluorescence, 24 h | Potency, µM (top dose mostly 56.7 µM), usual class: cytotoxic | 400,000 compounds, 0.49% hits; also: potency is read from the fitted curve at half-maximal effect; nearly all actives have a fitted effect of over 40% in size
TGFb SMAD3 inh: TGF-b pathway inhibition; HepG2 CAGA-GFP TGF-b/SMAD3 reporter, GFP fluorescence, 18 h; TGF-beta stimulated, 500 pg/mL final; Potency, µM (top dose mostly 46.1 µM), for inactives: at the highest dose activity, negative = inhibition, most hits filed as inhibitors; 410,000 compounds, 1.2% hits; also: potency is read from the fitted curve at half-maximal effect; % is scaled to controls: 0 for no effect and ±100 for the full control effect; nearly all actives have a fitted effect of over 65% in size
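Cell-based qHTS in HEPG2 carrying a CAGA-GFP Smad reporter; compounds added before 500 pg/mL final TGF-beta, 18 h incubation at 37 degrees C, GFP fluorescence quantified per cell by imaging cytometry.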
ATXN2 expr inh: ATXN2 expression inhibition; HEK-293 ATXN2-luciferase reporter, luminescence, 24 h; AID 1745845; Potency, µM (titrated, usually from 57 µM), for inactives: at the highest dose activity change, negative = inhibition, actives largely listed as inhibitors; 360,000 compounds, 0.72% hits; also: potency is read from the fitted curve at half-maximal effect; % is scaled to controls: 0 for no effect and ±100 for the full control effect; nearly all actives have a fitted effect of over 55% in size
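ATXN2-luciferase reporter cells (luciferase flanked by upstream and downstream ATXN2 gene portions) were treated 24 h at 37 °C with compounds at up to 57 uM. SteadyGlo luminescence gave expression; GF-AFC fluorescence gave viability.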
HepG2 viability: HepG2 cytotoxicity, counter-screen for TGF-b inhibitors. Potency, µM (titrated, usually from 46.1 µM), inactives show at the top dose activity change, negative = cytotoxicity, hits mostly cytotoxic. AID 588856. 410,000 compounds, 0.76% hits. HepG2 CAGA-GFP viability, ATP luminescence, 18 h; also: potency is read from the fitted curve at half-maximal effect
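HepG2 CAGA-GFP cells (1000/well, DMEM with 1% FBS) received compound, then TGF-beta at 500 pg/mL final, and were incubated 18 hours at 37 degrees C. Viability was read by CellTiter-Glo luminescence. Media-only wells were set as complete cell-killing and DMSO as no toxicity.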
Starred values were filed as active, the others as inactive; i = inactive; ? = inconclusive; . = no result given. Hits are enriched below; roughly 4.8% of the tested compounds scored in any of these assays. Unless noted, calls follow the shape of the dose curve; as a rule, active = well fitted curve in the direction sought with a large enough effect; inconclusive = small, poorly fitted or top-dose-only effect, or another doubt; inactive = no such curve, though single readings can be large; an effect the other way counts as inactive or inconclusive.

SMILES	D3 ag	DRD3 antagonist	ATXN viability	TGFb SMAD3 inh	ATXN2 expr inh	HepG2 viability
CCOc1ccccc1-c1nc(CN2CCCN(C(=O)c3ccco3)CC2)c(C)o1	-40	-79*	i	?	3%	4%
CN(C)S(=O)(=O)Oc1cccc(C(=O)Nc2cccc(Cl)c2)c1	3	?	i	-5%	48%	-25%
Brc1ccccc1OCCCCCN1CCOCC1	-13	?	i	-3%	27%	-10%
C[C@H](NCc1ccc2c(c1)nc(NC(=O)c1ccc(-c3cn[nH]c3)s1)n2CCc1ccccc1)C(C)(C)C	.	.	.	.	1.9µM*	.
CN(C)Cc1c(C(=O)Nc2ccccc2)[nH]c2ccccc12	-45	-57*	i	23%	57%	-1%
CC1(Cc2ccccc2OC(F)(F)F)C(=O)Nc2ccc(S(=O)(=O)NC3CCCCC3)cc21 (configuration not stated)	1	-14	?	13µM*	?	-81%
O=C(Oc1cccc2c(O)cccc12)c1ccccc1	5	36	?	14µM*	-21%	-116%
O=C(Nc1ccccc1C(=O)NCCCN1CCOCC1)c1ccccc1	4	16	?	8%	-12%	9%
CC(C)(C)c1cc[n+](C2=C([O-])c3ccccc3C(=O)/C2=N\S(=O)(=O)c2cccs2)cc1	-8	-28	?	2.8µM*	11µM*	4.5µM*
CCc1cc(-c2nc(N)ncc2-c2ccc(Br)cc2)c(O)cc1OC	17	21	i	?	-15%	22µM*
COc1ccc(NC(=O)CCN2C(=O)c3ccccc3C2=O)c(OC)c1	-9	10	i	0%	22%	10%
COc1cccc(/C=C/c2ccc3cccc(O)c3n2)c1	-21	-56*	?	0%	?	-8%
COc1ccccc1N1CCN(CC(O)COc2c(OC)cccc2OC)CC1 (configuration not stated)	-7	-99*	i	-1%	-17%	-15%
COC(=O)c1c(SC)nc2ccccc2c1OCc1ccccc1C	32*	.	i	-19%	4%	-32%
Cc1ccc2cc3cc(C(=O)NCCCN4CCCC4)oc3nc2c1	-17	-13	i	-25%	-15%	-17%
Cc1cc(I)ccc1Nc1nc(NCCN2CCOCC2)nc(N2CCOCC2)n1	.	.	.	-7%	.	-45%
Cc1cc(C)c(OCCCNCc2ccccc2)c(Br)c1	-16	-28	?	?	.	-120%
O=C(OCC12CC3CC(CC(C3)C1)C2)c1ccc(NCc2cc(O)ccc2O)cc1	0	28	13µM*	?	10µM*	11µM*
COc1ccc(N2CCN(S(=O)(=O)c3ccc4c(c3)CCCN4C(C)=O)CC2)cc1	0	.	i	2%	4%	0%
OC(COc1ccccc1)CN1CCCC1 (configuration not stated)	-11	-6	i	?	-9%	-13%
O=C1CC(c2ccc(Cl)cc2)Sc2nc(-c3ccc(F)cc3)nn21 (configuration not stated)	-5	.	i	3%	-6%	11%
OCC1(CC2CCCCO2)CCN(C/C=C/c2ccccc2)CC1 (configuration not stated)	-13	-68*	i	7%	-35%	5%
CC(=O)Nc1nc2c(s1)CCc1ccccc1-2	1	0	?	-5%	.	1%
COC(=O)c1cc(COc2ccc3oc(C)c(C(=O)OC)c3c2)c(C)o1	76*	52	i	-1%	36%	-2%
C=CCC[C@@H](Cc1ccc(F)cc1)C(=O)OC[C@@H](NC(=O)[C@@H](CC=C)CC(=O)N[C@@H](CO)Cc1ccccc1)C(C)(C)C	-4	-22	22µM*	?	?	-1%
SMILES	D3 ag	DRD3 antagonist	ATXN viability	TGFb SMAD3 inh	ATXN2 expr inh	HepG2 viability
N#Cc1ccc(OCC(O)CN2CCN(CC(O)COc3ccc(C#N)cc3)CC2)cc1 (configuration not stated)	-9	-12	i	0%	-36%	1%
CC(=O)Nc1ccc(S(=O)(=O)Nc2c(C)nn(-c3ccccc3)c2C)cc1	12	18	?	2%	-18%	11%
Cc1c(C(=O)NCc2ccccc2Cl)sc2ncnc(NCC3CCCO3)c12 (configuration not stated)	.	.	i	.	.	.
CC1(C)CC(=O)c2c(C(F)(F)F)nn(-c3ccc(C(N)=O)c(NC4CCC(O)CC4)c3)c2C1 (configuration not stated)	.	.	.	.	0.097µM*	.
CC1C/C(=N\NC(=S)NCc2ccccc2)CC(C)(C)C1 (configuration not stated)	-21	-56*	i	-12%	-8%	-18%
COc1ccc(CNC(=O)CN(c2ccc(C)cc2)S(=O)(=O)c2c(C)n[nH]c2C)cc1	8	.	i	?	7%	-23%
Cc1ccc2[nH]c3c(c2c1)CNCC3	-22	-58*	i	0%	-7%	-18%
O=C(NCC1CCCO1)c1cccc2c1C(=O)c1ccc(N3CCC(Cc4ccccc4)CC3)cc1S2(=O)=O (configuration not stated)	50*	134	?	?	?	2%
CCCOc1ccc(NC(=O)CNC(=O)c2cc(OC)cc(OC)c2)cc1OCCC	-20	-58*	i	?	.	-55%
CCOC(=O)C1(CCOc2ccccc2)CCN(Cc2ccncc2)CC1	-8	-11	i	-12%	-33%	-24%
CNC(=O)C1CCC(Cn2c(=O)c3sccc3n(CC(=O)Nc3cc(C)cc(C)c3)c2=O)CC1 (configuration not stated)	-3	.	i	2%	0%	-1%
Cc1c(Cl)cccc1NC(=O)CSc1nc(=O)[nH]c2c1CCCC2	4	.	.	?	.	-11%
Clc1ccc(Cl)c(-c2ccc(/C=N/c3ncn[nH]3)o2)c1	32*	12	i	-23%	0%	-7%
CC1CC=CC2C1C(=O)N(Cc1ccccc1)C2c1ccc(-c2ccc(N(C)C)cc2)cc1F (configuration not stated)	.	.	.	-3%	.	1%
O=C(O)CCCN1C(=O)/C(=C/c2ccc(-c3nc4ccccc4s3)o2)SC1=S	-1	-82*	i	-3%	-10%	2%
CN1CCN(C(=O)/C(=C\c2ccccc2)c2ccccc2)CC1	3	-55*	i	-6%	5%	0%
Cc1ccc2cccc(NC(=O)c3ccc(-c4cccc(Cl)c4Cl)o3)c2n1	-5	.	i	4%	-1%	-10%
CCN(CC)CCCNc1cc(C)nc2cc(-c3cccs3)nn12	-11	0	?	-8%	-15%	-12%
Cn1c(NC2CCCCC2)cc(=O)n(C)c1=O	5	-12	i	-3%	-7%	6%
